Records with an inconclusive call do not appear. Activity calls are given as the source filed them. Unless noted, calls come from the whole dose curve; as a rule, active = well fitted curve in the direction sought with a large enough effect in the repeat runs; inconclusive = weak or mixed curves; inactive = no such curve, though single readings can be large; an effect the other way counts as inactive or inconclusive.
Key:
[1] = qHTS assay to identify small molecule agonists of the peroxisome proliferator-activated receptor delta (PPARd) signaling pathway - cell viability counter screen (AID 743211); note: nearly all actives have a fitted effect of over 55% in size
Outline: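 Viability of GeneBLAzer PPARd UAS-bla HEK293H cells was assessed after 17 h compound incubation at 37C, using CellTiter-Glo reagent added after the reporter read and luminescence recorded 30 min later.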

[2] = qHTS assay to identify small molecule antagonists of the peroxisome proliferator-activated receptor delta (PPARd) signaling pathway - cell viability counter screen (AID 743213); note: nearly all actives have a fitted effect of over 50% in size
Outline: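 Luminescence from CellTiter-Glo, added after the bla read and incubated 30 min at room temperature, gives viability of HEK293H PPARd-bla cells exposed to compounds for 17 h at 37 C with 300 nM L165041.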

[3] = target: Bile acid receptor (Homo sapiens) (UniProt Q96RI1); test: qHTS assay to identify small molecule antagonists of the farnesoid-X-receptor (FXR) signaling pathway (AID 743217; active = well fitted inhibition curve with a large enough effect in the signal ratio in the repeat runs, not every such curve was filed as active; the % refers to the signal ratio)
Bile acid receptor (Homo sapiens), sequence (Q96RI1 whole entry, looked up): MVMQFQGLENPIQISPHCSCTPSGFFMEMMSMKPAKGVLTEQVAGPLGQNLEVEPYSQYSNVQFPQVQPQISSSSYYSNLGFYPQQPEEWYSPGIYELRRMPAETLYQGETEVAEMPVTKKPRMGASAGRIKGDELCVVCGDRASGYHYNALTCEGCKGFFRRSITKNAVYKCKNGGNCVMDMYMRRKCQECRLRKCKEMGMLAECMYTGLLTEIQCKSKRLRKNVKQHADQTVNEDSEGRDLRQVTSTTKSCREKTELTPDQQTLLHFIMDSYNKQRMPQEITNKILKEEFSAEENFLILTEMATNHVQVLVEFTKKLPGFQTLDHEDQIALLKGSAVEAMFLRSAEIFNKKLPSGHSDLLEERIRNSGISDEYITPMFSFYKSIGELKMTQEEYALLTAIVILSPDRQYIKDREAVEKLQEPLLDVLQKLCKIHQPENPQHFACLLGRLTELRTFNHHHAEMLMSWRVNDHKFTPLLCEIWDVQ
Outline: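 HEK 293T FXR-UAS-bla, 5000 cells/well; compound + CDCA 50 uM final; 16 h, 37 °C; B/G FRET substrate 2 h RT; fluorescence.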

[4] = qHTS assay to identify small molecule agonists of the farnesoid-X-receptor (FXR) signaling pathway - cell viability counter screen (AID 743218); note: nearly all actives have a fitted effect of over 45% in size
Outline: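 HEK 293T FXR-bla cells; 5 h pre-incubation, 16 h compound exposure at 37 C; LiveBLAzer substrate 2 h RT, then CellTiter-Glo 30 min RT, luminescence.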

[5] = qHTS assay to identify small molecule antagonists of the farnesoid-X-receptor (FXR) signaling pathway - cell viability counter screen (AID 743221; active = well fitted cell-killing curve with a large enough effect in the repeat runs, not every such curve was filed as active; note: nearly all actives have a fitted effect of over 50% in size)
Outline: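 Quantitative HTS of the Tox21 10K library run in parallel with the beta-lactamase reporter read. HEK 293T cells carrying a UAS-driven bla reporter got compound and 50 uM CDCA (final) for 16 h; ATP-based luminescence followed.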

[6] = qHTS assay to identify small molecule agonists of the vitamin D receptor (VDR) signaling pathway - cell viability counter screen (AID 743224); note: series mostly up to about 63 µM; nearly all actives have a fitted effect of over 50% in size
Outline: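 Luminescence from CellTiter-Glo, read after 30 min at room temperature, reports viability of VDR-bla cells treated with compounds for 16 h at 37C in the wells used for the beta-lactamase FRET read.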

[7] = qHTS assay to identify small molecule antagonists of the vitamin D receptor (VDR) signaling pathway - cell viability counter screen (AID 743225); note: nearly all actives have a fitted effect of over 50% in size
Outline: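 Cells (VDR-UAS-bla HEK 293T) are plated, rested 4 h at 37C, dosed with compound and 3 nM final 1-alpha,25-dihydroxy vitamin D3, and incubated 16 h. Viability is taken from CellTiter-Glo luminescence in the reporter wells.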

[8] = qHTS assay to identify small molecule agonists of the NFkB signaling pathway (AID 1159509; active = well fitted curve in the direction sought with a large enough effect in the signal ratio in the repeat runs, not every such curve was filed as active; the % refers to the signal ratio; note: series mostly up to about 61 µM)
Outline: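 NFkB-bla ME-180 cells with a beta-lactamase reporter under an NF-kB response element were plated overnight, treated with compounds in DMSO for 5 hr at 37 C, then loaded with FRET substrate for 1.5 hr at room temperature.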

[9] = qHTS assay to identify small molecule agonists of the NFkB signaling pathway - cell viability counter screen (AID 1159515; calls by dose curve; note: series mostly up to about 61 µM; nearly all actives have a fitted effect of over 55% in size)
Outline: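 Luminescence from CellTiter-Glo (30 min, room temperature) gives viability, measured in the same wells as the beta-lactamase reporter read. Cells were NFkB-bla ME-180, 2,000 per well, treated 5 hr with compounds.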

[10] = qHTS assay to identify small molecule agonists of the endoplasmic reticulum stress response signaling pathway (AID 1159516; active = well fitted activation curve with a large enough effect in the signal ratio in the repeat runs, not every such curve was filed as active; the % refers to the signal ratio)
Outline: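 Read-out is beta-lactamase cleavage of a FRET substrate (405 nm excitation; 460 and 530 nm emissions) in ESRE-bla HeLa cells after a 5 hr compound exposure at 37 C. Substrate incubation ran 2 hr at room temperature.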

[11] = qHTS assay to identify small molecule agonists of the endoplasmic reticulum stress response signaling pathway - cell viability counter screen (AID 1159517; calls by dose curve)
Outline: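 Cells, HeLa ESRE-bla; density, 1,500/well; dosing, 5 hr at 37 C, 5% CO2; readout, CellTiter-Glo luminescence after 30 min RT.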

[12] = qHTS assay to identify small molecule antagonists of the retinoid-related orphan receptor gamma (ROR-gamma) signaling pathway - cell viability counter screen (AID 1159520); note: nearly all actives have a fitted effect of over 50% in size
Outline: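 Cytotoxicity was read from cellular ATP (CellTiter-Glo luminescence) after 16 hr at 37 C with 1 uM doxycycline induction. The inducer was added 2 hr after compound transfer to Tet-on ROR gamma CHO cells.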

[13] = target: Nuclear receptor ROR-gamma (Homo sapiens) (UniProt P51449); test: qHTS assay to identify small molecule antagonists of the retinoid-related orphan receptor gamma (ROR-gamma) signaling pathway (AID 1159521)
Outline: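 RORγ antagonism is scored from reduced reporter luminescence in Tet-on CHO cells. Induction used 1 uM final doxycycline hyclate for 16 h at 37 C, following a 2 h compound exposure.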

[14] = qHTS assay to identify small molecule agonists of the AP-1 signaling pathway - cell viability counter screen (AID 1159525; calls by dose curve; note: nearly all actives have a fitted effect of over 55% in size)
Outline: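 Luminescent ATP readout (Cell Titer Glo, 30 min RT), normalised to DMSO and tetra n-octyl ammonium bromide controls. Cells were ME-180 AP-1-bla in 0.5% dialyzed FBS Opti-MEM, with a 5 h, 37 °C compound exposure.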

[15] = qHTS assay to identify small molecule agonists of the AP-1 signaling pathway (AID 1159526; calls by dose curve)
[16] = target: Peroxisome proliferator-activated receptor delta (Homo sapiens) (UniProt Q03181); test: qHTS assay to identify small molecule agonists of the peroxisome proliferator-activated receptor delta (PPARd) signaling pathway (AID 743212; calls by dose curve)
Peroxisome proliferator-activated receptor delta (Homo sapiens), sequence (Q03181 whole entry, looked up): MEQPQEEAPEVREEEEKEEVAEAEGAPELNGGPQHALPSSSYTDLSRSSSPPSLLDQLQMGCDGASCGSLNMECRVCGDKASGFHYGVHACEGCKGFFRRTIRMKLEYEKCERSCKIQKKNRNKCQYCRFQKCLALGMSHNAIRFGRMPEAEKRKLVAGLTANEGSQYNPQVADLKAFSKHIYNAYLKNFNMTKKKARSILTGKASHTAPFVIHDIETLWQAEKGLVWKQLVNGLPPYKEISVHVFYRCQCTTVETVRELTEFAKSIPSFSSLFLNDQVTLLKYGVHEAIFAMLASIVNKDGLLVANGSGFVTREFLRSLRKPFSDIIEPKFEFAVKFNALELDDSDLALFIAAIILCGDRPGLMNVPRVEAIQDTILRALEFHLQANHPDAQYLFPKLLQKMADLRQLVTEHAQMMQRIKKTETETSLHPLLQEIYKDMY
Outline: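 HEK293H UAS-bla reporter cells, human PPARd system; compounds delivered in DMSO after 5 h plating, then at 37 C. Beta-lactamase FRET read, 2 h RT substrate step.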

[17] = target: Peroxisome proliferator-activated receptor delta (Homo sapiens) (UniProt Q03181); test: qHTS assay to identify small molecule antagonists of the peroxisome proliferator-activated receptor delta (PPARd) signaling pathway (AID 743215; active = well fitted inhibition curve with a large enough effect in the signal ratio in the repeat runs, not every such curve was filed as active; the % refers to the signal ratio;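 note: cells stimulated with agonist L165041 at 300 nM final during compound exposure; series mostly up to about 62 µM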)
Outline: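 Read-out is beta-lactamase FRET fluorescence, measured 2 h after substrate addition at room temperature. Beforehand, UAS-bla HEK293H cells carrying the PPARd reporter were exposed to compounds with L165041 at 300 nM final for 17 h at 37 C.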

[18] = target: Vitamin D3 receptor (Homo sapiens) (UniProt P11473); test: qHTS assay to identify small molecule agonists of the vitamin D receptor (VDR) signaling pathway (AID 743222; calls by dose curve)
Vitamin D3 receptor (Homo sapiens), sequence (P11473 whole entry, looked up): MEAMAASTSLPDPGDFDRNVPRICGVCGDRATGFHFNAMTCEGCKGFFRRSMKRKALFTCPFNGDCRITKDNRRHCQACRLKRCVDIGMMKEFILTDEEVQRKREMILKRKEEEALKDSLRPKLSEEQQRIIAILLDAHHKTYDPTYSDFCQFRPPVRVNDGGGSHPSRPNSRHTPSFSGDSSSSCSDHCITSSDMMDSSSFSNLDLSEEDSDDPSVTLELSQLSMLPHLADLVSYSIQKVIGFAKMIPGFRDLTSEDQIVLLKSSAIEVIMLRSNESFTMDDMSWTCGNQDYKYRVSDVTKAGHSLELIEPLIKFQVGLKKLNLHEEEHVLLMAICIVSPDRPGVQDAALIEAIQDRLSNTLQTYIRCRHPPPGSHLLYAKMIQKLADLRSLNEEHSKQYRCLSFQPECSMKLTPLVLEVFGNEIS
Outline: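 VDR-bla cells, 2,000/well; 4 h preincubation 37C; cpd (DMSO) 16 h; LiveBLAzer B/G substrate 2 h RT; fluorescence intensity read.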

[19] = target: Vitamin D3 receptor (Homo sapiens) (UniProt P11473); test: qHTS assay to identify small molecule antagonists of the vitamin D receptor (VDR) signaling pathway (AID 743223; active = well fitted inhibition curve with a large enough effect in the signal ratio in the repeat runs, not every such curve was filed as active; the % refers to the signal ratio)
Outline: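 Fluorescence from LiveBLAzer B/G FRET substrate, read after 2 h at room temperature, reflects beta-lactamase reporter activity in VDR-bla cells treated 16 h at 37C with compounds and agonist 1alpha,25-dihydroxyvitamin D3 (3 nM final).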

Measured: Potency

CN(C)Cc1cc(CN(C)C)c(O)c(CN(C)C)c1
not listed: [16] | [17] | [18] | [19]
inactive: all other assays above

COc1ccccc1NC(=O)CC(C)=O
not listed: [3]
inactive: all other assays above

CC(O)COc1ccccc1 (stereo not given)
not listed: [14]
inactive: all other assays above

O=C(OCc1ccccc1)c1ccccc1
not listed: [14]
inactive: all other assays above

C=CCOC(=O)CC(C)C
not listed: [14]
inactive: all other assays above

CCCCCCCC(=O)OCC(O)CO (stereo not given)
not listed: [3] | [18] | [19]
inactive: all other assays above

COc1ccccc1O
inactive: all assays above

CO[C@H]1C=CO[C@@]2(C)Oc3c(C)c(O)c4c(O)c(c(/C=N/N5CCN(C)CC5)c(O)c4c3C2=O)NC(=O)/C(C)=C\C=C[C@H](C)[C@H](O)[C@@H](C)[C@@H](O)[C@@H](C)[C@H](OC(C)=O)[C@@H]1C
not listed: [3] | [17]
inactive: all other assays above

Cc1cccc2ccccc12
not listed: [14]
inactive: all other assays above

CC(C)CC(C)CC(O)CC(C)C (stereo not given)
not listed: [19]
inactive: all other assays above

NC(=O)OCC(COC(N)=O)c1ccccc1
not listed: [3] | [18] | [19]
inactive: all other assays above

c1ccc2[nH]c(-c3cscn3)nc2c1
not listed: [14]
inactive: all other assays above

CC(=O)CCC(C)C
not listed: [18] | [19]
inactive: all other assays above

CCCCC/C(C=O)=C\c1ccccc1
not listed: [14] | [18] | [19]
inactive: all other assays above

Cn1cnc2c1c(=O)[nH]c(=O)n2C
not listed: [14]
inactive: all other assays above

Reference: PubChem BioAssay (Tox21)
